Measured values from the supplement of paper PMC8728848.
Shown is part of a subset that was picked to be rich in the strongest signals.

Key:
Assay in all cases: glycan array binding signal (z-score within array); higher = stronger binding
Conditions in all cases: glycan notation: IUPAC condensed, linker removed
[1] = biological target: Fuc(a1-2)Gal(b1-3)GlcNAc(b1-3)[Neu5Ac(a2-6)Gal(b1-4)GlcNAc(b1-6)]Gal(b1-4)Glc
Procedure, shortened: (§1)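 From the Consortium for Functional Glycomics database, 3228 arrays were curated, keeping only those whose protein sequence was available. Binding is given as a within-array Z-score averaged across arrays sharing a protein sequence and across linkers. Negative Z-scores can be read as non-binding.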

[2] = biological target: Fuc(a1-2)Gal(b1-3)[Fuc(a1-4)]GlcNAc(b1-2)Man(a1-3)[Fuc(a1-2)Gal(b1-3)[Fuc(a1-4)]GlcNAc(b1-2)Man(a1-6)]Man(b1-4)GlcNAc(b1-4)GlcNAc
Procedure, shortened: as §1

[3] = biological target: Fuc(a1-2)Gal(b1-4)[Fuc(a1-3)]GlcNAc(b1-2)[Fuc(a1-2)Gal(b1-4)[Fuc(a1-3)]GlcNAc(b1-4)]Man(a1-3)[Fuc(a1-2)Gal(b1-4)[Fuc(a1-3)]GlcNAc(b1-2)Man(a1-6)]Man(b1-4)GlcNAc(b1-4)GlcNAc
Procedure, shortened: as §1

[4] = biological target: Fuc(a1-2)Gal(b1-4)[Fuc(a1-3)]GlcNAc(b1-3)GalNAc
Procedure, shortened: as §1

[5] = biological target: Fuc(a1-2)[Gal(a1-3)]Gal(b1-3)GlcNAc(b1-2)Man(a1-3)[Fuc(a1-2)[Gal(a1-3)]Gal(b1-3)GlcNAc(b1-2)Man(a1-6)]Man(b1-4)GlcNAc(b1-4)GlcNAc
Procedure, shortened: as §1

[6] = biological target: Fuc(a1-2)[Gal(a1-3)]Gal(b1-4)GlcNAc(b1-3)GalNAc
Procedure, shortened: as §1

[7] = biological target: Fuc(a1-2)[Gal(a1-3)]Gal(b1-4)[Fuc(a1-3)]GlcNAc(b1-3)GalNAc
Procedure, shortened: as §1

[8] = biological target: Fuc(a1-2)[GalNAc(a1-3)]Gal(b1-4)GlcNAc(b1-3)GalNAc
Procedure, shortened: as §1

[9] = biological target: Fuc(a1-2)[GalNAc(a1-3)]Gal(b1-4)[Fuc(a1-3)]GlcNAc(b1-3)GalNAc
Procedure, shortened: as §1

[10] = biological target: Fuc(a1-3)[Gal(b1-4)]GlcNAc(b1-3)GalNAc
Procedure, shortened: as §1

[11] = biological target: Fuc(a1-3)[Gal(b1-4)]GlcNAc(b1-4)Gal(b1-4)[Fuc(a1-3)]GlcNAc
Procedure, shortened: as §1

[12] = biological target: Gal(a1-2)Gal
Procedure, shortened: as §1

[13] = biological target: Gal(a1-6)Glc
Procedure, shortened: as §1

[14] = biological target: Gal(b1-3)GlcNAc(a1-6)Gal(b1-4)GlcNAc
Procedure, shortened: as §1

[15] = biological target: Gal(b1-3)GlcNAc(b1-2)Man(a1-3)[Gal(b1-3)GlcNAc(b1-2)Man(a1-6)]Man(b1-4)GlcNAc(b1-4)GlcNAc
Procedure, shortened: as §1

[16] = biological target: Gal(b1-3)GlcNAc(b1-3)Gal(b1-4)Glc
Procedure, shortened: as §1

[17] = biological target: Gal(b1-3)GlcNAc(b1-3)Gal(b1-4)GlcNAc(b1-2)Man(a1-3)[Gal(b1-3)GlcNAc(b1-3)Gal(b1-4)GlcNAc(b1-2)Man(a1-6)]Man(b1-4)GlcNAc(b1-4)GlcNAc
Procedure, shortened: as §1

[18] = biological target: Gal(b1-3)GlcNAc(b1-6)GalNAc
Procedure, shortened: as §1

[19] = biological target: Gal(b1-4)GlcNAc(b1-2)[Gal(b1-4)GlcNAc(b1-6)]Man(a1-6)[Gal(b1-4)GlcNAc(b1-2)Man(a1-3)]Man(b1-4)GlcNAc(b1-4)[Fuc(a1-6)]GlcNAc
Procedure, shortened: as §1

[20] = biological target: Gal(b1-4)GlcNAc(b1-3)Gal(b1-4)GlcNAc(b1-3)Gal(b1-4)GlcNAc
Procedure, shortened: as §1

[21] = biological target: Gal(b1-4)GlcNAc(b1-3)Gal(b1-4)GlcNAc(b1-3)Gal(b1-4)GlcNAc(b1-2)[Gal(b1-4)GlcNAc(b1-3)Gal(b1-4)GlcNAc(b1-3)Gal(b1-4)GlcNAc(b1-6)]Man(a1-6)[Gal(b1-4)GlcNAc(b1-3)Gal(b1-4)GlcNAc(b1-3)Gal(b1-4)GlcNAc(b1-2)Man(a1-3)]Man(b1-4)GlcNAc(b1-4)[Fuc(a1-6)]GlcNAc
Procedure, shortened: as §1

[22] = biological target: Gal(b1-4)GlcNAc(b1-3)Gal(b1-4)GlcNAc(b1-3)Gal(b1-4)GlcNAc(b1-3)Gal(b1-4)GlcNAc(b1-2)Man(a1-3)[Gal(b1-4)GlcNAc(b1-3)Gal(b1-4)GlcNAc(b1-3)Gal(b1-4)GlcNAc(b1-3)Gal(b1-4)GlcNAc(b1-2)Man(a1-6)]Man(b1-4)GlcNAc(b1-4)GlcNAc
Procedure, shortened: as §1

[23] = biological target: Gal(b1-4)GlcNAc(b1-3)Gal(b1-4)GlcNAc(b1-3)[Gal(b1-4)GlcNAc(b1-3)Gal(b1-4)GlcNAc(b1-6)]GalNAc
Procedure, shortened: as §1

[24] = biological target: Gal(b1-4)GlcNAc(b1-3)[Gal(b1-4)GlcNAc(b1-6)]Gal(b1-4)GlcNAc
Procedure, shortened: as §1

[25] = biological target: Gal(b1-4)GlcNAc(b1-6)GalNAc
Procedure, shortened: as §1

[26] = biological target: Gal(b1-4)GlcNAc(b1-6)[Gal(b1-4)GlcNAc(b1-3)]GalNAc
Procedure, shortened: as §1

[27] = biological target: Gal(b1-4)GlcNAc6P
Procedure, shortened: as §1

[28] = biological target: Gal3S(b1-4)Glc
Procedure, shortened: as §1

[29] = biological target: Gal3S(b1-4)[Fuc(a1-3)]Glc6S
Procedure, shortened: as §1

[30] = biological target: Gal3S(b1-4)[Fuc(a1-3)]GlcNAc
Procedure, shortened: as §1

B1: Gal 12 (Homo sapiens), Q96DT0 (protein)
chain: MSQPSGGRAPGTRIYSWSCPTVMSPGEKLDPIPDSFILQPPVFHPVVPYVTTIFGGLHAGKMVMLQGVVPLDAHRFQVDFQCGCSLCPRPDIAFHFNPRFHTTKPHVICNTLHGGRWQREARWPHLALRRGSSFLILFLFGNEEVKVSVNGQHFLHFRYRLPLSHVDTLGIFGDILVEAVGFLNINPFVEGSREYPAGHPFLLMSPRLEVPCSHALPQGLSPGQVIIVRGLVLQEPKHFTVSLRDQAAHAPVTLRASFADRTLAWISRWGQKKLISAPFLFYPQRFFEVLLLFQEGGLKLALNGQGLGATSMNQQALEQLRELRISGSVQLYCVHS
glycan array binding signal (z-score) [1]: -0.876 | glycan array binding signal (z-score) [2]: 6.26 | glycan array binding signal (z-score) [3]: 3.71 | glycan array binding signal (z-score) [4]: 5.15 | glycan array binding signal (z-score) [5]: -0.674 | glycan array binding signal (z-score) [6]: -0.63 | glycan array binding signal (z-score) [7]: 4.56 | glycan array binding signal (z-score) [8]: 0.193 | glycan array binding signal (z-score) [9]: 2.65 | glycan array binding signal (z-score) [10]: 2.44 | glycan array binding signal (z-score) [11]: -0.147 | glycan array binding signal (z-score) [12]: -0.863 | glycan array binding signal (z-score) [13]: -0.527 | glycan array binding signal (z-score) [14]: -0.349 | glycan array binding signal (z-score) [15]: 0.94 | glycan array binding signal (z-score) [16]: -0.471 | glycan array binding signal (z-score) [17]: -0.574 | glycan array binding signal (z-score) [18]: -0.771 | glycan array binding signal (z-score) [19]: 1.75 | glycan array binding signal (z-score) [20]: -0.453 | glycan array binding signal (z-score) [21]: 3.44 | glycan array binding signal (z-score) [22]: 2.32 | glycan array binding signal (z-score) [23]: -0.119 | glycan array binding signal (z-score) [24]: 0.824 | glycan array binding signal (z-score) [25]: 0.417 | glycan array binding signal (z-score) [26]: 0.954 | glycan array binding signal (z-score) [27]: 0.272 | glycan array binding signal (z-score) [28]: 0.451 | glycan array binding signal (z-score) [29]: 3.19 | glycan array binding signal (z-score) [30]: 2.76
